TDP1 inh – blocks human tyrosyl-DNA phosphodiesterase 1 | Potency, µM (top dose mostly 130 µM), inactives show at the top dose activity change, negative = inhibition, most hits filed as inhibitors | AID 485290 | Q9NUW8 | 0.28% of 350,000 active | recombinant TDP1, AlphaScreen DNA substrate cleavage; further: potency means the concentration at half of the fitted maximal effect; nearly all actives have a fitted effect of over 40% in size
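Signal: AlphaScreen proximity between streptavidin donor and anti-FITC acceptor beads on intact substrate. Reaction: Tdp1 1 nM, substrate 15 nM final, 5 min RT after 15 min compound preincubation.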
TDP1 cell noCPT – qHTS for Inhibitors of human tyrosyl-DNA phosphodiesterase 1 (TDP1): qHTS in cells in absence of CPT. 15% of 420,000 active. AID 686978, 2013. Potency, µM (top dose mostly 46.2 µM), for the others: at the top dose activity change, negative = growth inhibition, hits mostly inhibitors. DT40 Tdp1-/- hTDP1 cells, no CPT, ATP luminescence, 48 h; further: potency means the concentration at half of the fitted maximal effect; nearly all actives have a fitted effect of over 55% in size
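Luminescent ATP content (CellTiter-Glo) served as the growth readout. Knockout chicken DT40 cells expressing human TDP1 were exposed to compounds without camptothecin for a minimum 48 hr at 37 °C.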
CtBP-E1A blk – blocks the CtBP interaction with E1A. AlphaScreen GST-E1A/His-CtBP binding, 1536-well; active compounds read low. activity change, % (concentration not given with the values). 0.49% of 340,000 active; in the data active means activity change below about -65%; inconclusive means mostly about -30% to -63%
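In 5 uL wells, 23 nL compound meets equimolar GST-E1A and His-CtBP (5X stock 125 nM each) for 2 h, 37 °C. Beads (5X, 50 ug/mL) then 1 h, 37 °C, dark.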
Six1-Eya2 blk – Six1/Eya2 interaction inhibition; Q15475+O00167; AlphaScreen GST-Six1/His-Eya2 binding, biochemical; active compounds read low; activity change, % (test concentration not listed); 0.56% of 360,000 active; in the data active means activity change below about -65%; inconclusive means mostly about -30% to -63%
Target sequence (O00167 whole entry, looked up): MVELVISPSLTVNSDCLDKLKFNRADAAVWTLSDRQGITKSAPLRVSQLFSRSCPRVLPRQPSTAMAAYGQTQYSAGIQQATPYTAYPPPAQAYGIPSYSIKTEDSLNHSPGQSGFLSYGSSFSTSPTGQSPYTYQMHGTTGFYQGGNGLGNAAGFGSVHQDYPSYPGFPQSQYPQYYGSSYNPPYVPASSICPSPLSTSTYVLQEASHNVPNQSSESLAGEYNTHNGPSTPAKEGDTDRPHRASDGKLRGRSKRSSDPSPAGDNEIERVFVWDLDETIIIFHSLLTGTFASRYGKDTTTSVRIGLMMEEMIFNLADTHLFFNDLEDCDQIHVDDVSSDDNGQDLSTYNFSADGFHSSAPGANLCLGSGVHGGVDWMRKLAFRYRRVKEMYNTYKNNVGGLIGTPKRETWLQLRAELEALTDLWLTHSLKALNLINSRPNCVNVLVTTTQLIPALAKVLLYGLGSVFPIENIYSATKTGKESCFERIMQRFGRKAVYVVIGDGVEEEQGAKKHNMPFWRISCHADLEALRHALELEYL
Target sequence (Q15475 whole entry, looked up): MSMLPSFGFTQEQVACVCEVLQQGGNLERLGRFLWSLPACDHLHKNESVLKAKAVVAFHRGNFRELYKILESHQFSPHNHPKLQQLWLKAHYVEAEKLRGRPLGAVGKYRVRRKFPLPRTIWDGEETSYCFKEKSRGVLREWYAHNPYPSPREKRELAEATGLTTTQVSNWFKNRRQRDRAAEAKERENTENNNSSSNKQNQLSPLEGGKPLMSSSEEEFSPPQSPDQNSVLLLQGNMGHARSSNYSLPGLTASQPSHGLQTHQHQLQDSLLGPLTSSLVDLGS
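Homogeneous AlphaScreen proximity assay pairing GST-Six1 with His-tagged Eya2 (added as 5X mix: 250 nM and 500 nM) in 50 mM Tris pH 8.0, 300 mM NaCl, 1 mM TCEP. Glutathione donor and nickel acceptor beads; 1 h, 37 °C, dark.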
DT40 TDP1 CPT – growth inhibition of DT40 Tdp1-/-;hTDP1 cells with camptothecin (screen for TDP1 inhibitors); Potency, µM (highest dose often 46.2 µM), for inactives: top-dose activity change, negative = growth inhibition, actives largely listed as inhibitors; 12% of 420,000 active; chicken DT40 Tdp1-/-;hTDP1 cells + 20 nM CPT, ATP luminescence, 48 h; further: potency means the concentration at half of the fitted maximal effect; nearly all actives have a fitted effect of over 55% in size
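Chicken DT40 Tdp1-/- cells complemented with human TDP1, 400 cells/well, exposed to compounds plus 20 nM camptothecin for at least 48 h at 37 C; viability read as ATP content by CellTiter-Glo luminescence.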
IL-1B inflam inh – inflammasome signaling inhibition, IL-1 beta readout | THP-1 LPS/ATP IL-1B secretion, AlphaLISA, 16 h; active compounds read low | activity change, % at 57.5 µM | 4.7% of 360,000 active; in the data active means activity change below about -50%; inconclusive means mostly about -30% to -49%
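Secreted IL-1B measured by AlphaLISA bead assay after 16 h compound exposure of THP-1 cells; compounds (final up to 57.5 uM) added 1 h before LPS (250 ng/mL) and ATP (1.25 mM) stimulation; lower signal means less secretion.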
Active calls of the source: *; u = inconclusive; x = no result shown; [ ] = remark or other dose. This is a sample that favours compounds with a hit; in the whole collection about 18% have one here. Unless noted, the call rests on the fitted dose curve; in most records, active means well fitted curve in the direction sought with a large enough effect; inconclusive means small, poorly fitted or top-dose-only effect, or another doubt; inactive means no such curve, though single readings can be large; an effect the other way counts as inactive or inconclusive. On the % scale 0 is the no-effect control and ±100 the full control effect.

SMILES	TDP1 inh	TDP1 cell noCPT	CtBP-E1A blk	Six1-Eya2 blk	DT40 TDP1 CPT	IL-1B inflam inh
Cc1c(C(=O)NC(C)c2ccccc2)sc2nc3n(c(=O)c12)CCCC3 (stereo unspecified)	0%	-5%	x	x	-18%	x
CCOC(=O)Cc1c(C)nc2c(-c3cccc(Br)c3)c[nH]n2c1=O	11%	4.1µM*	-12	-11	9.2µM*	36
COc1ccc(CCN2CN(S(=O)(=O)c3ccccc3)c3nc4ccccc4nc32)cc1	-3%	18µM*	13	-2	u	57
CCOC(=O)c1[nH]c2cc3c(cc2c1NC(=O)CN1CC(C)CC(C)C1)OCO3 (stereo unspecified)	2%	26µM*	4	8	u	-17
O=C(CSCc1ccccc1)Nc1ccccc1C(=O)Nc1ccc(C(=O)O)cc1	4%	0%	0	10	-23%	-5
NC1=NC[C@@H](Cc2ccc(O)cc2)N1CCc1cccc(F)c1	5%	-52%	3	-10	u	0
CCc1nnc(NC(=O)CSc2nc(-c3ccccc3)cc(-c3ccc(OC)cc3)c2C#N)s1	2%	21µM*	-1	0	23µM*	7
CCC(C)(C)n1nnnc1C(c1cc(OC)ccc1OC)N1CCN(Cc2ccccc2)CC1 (stereo unspecified)	0%	u	-10	-7	u	-7
CC1(C)NC(=O)N(CC(O)CN(c2cccc([N+](=O)[O-])c2)S(=O)(=O)c2ccccc2)C1=O (stereo unspecified)	x	-2%	-10	9	-1%	12
O=C(Nc1ccc2nccnc2c1)Nc1ccccc1Cl	x	15µM*	-9	-14	18µM*	u
Oc1ccc(OCc2ccccc2)cc1	9%[56.1 µM]	u	x	x	4µM*	x
CCn1c(SCC(=O)Nc2cc(C)on2)nnc1-c1cccnc1	3%	-6%	1	2	-18%	10
CCn1c(=O)c(C(=O)NNC(=O)c2cccc(Cl)c2)c(O)c2ccccc21	4%	u	-1	-2	23µM*	11
CN(C(=O)COC(=O)c1ccc(Br)c(S(=O)(=O)N2CCOCC2)c1)C1CCCCC1	3%	u	0	-5	u	10
O=c1cc(CSc2ccc(Cl)cc2)nc(-c2ccccn2)[nH]1	x	4.1µM*	x	-93*	4.1µM*	-9
O=C(NCc1ccco1)Nc1cccc2ccccc12	x	-15%	-2	-9	12%	-1
Nc1ncnc2c1ncn2[C@@H]1O[C@H](C(=O)N[C@@H](CO)c2ccccc2)[C@@H](O)[C@H]1O	x	9%	-8	13	7%	-20
CCOCCCNC(=O)N1CCN(S(=O)(=O)c2ccc3c(ccn3C)c2)CC1	8%	x	x	x	x	x
Cc1nn2c(-c3ccc(S(=O)(=O)N4CCN(CCO)CC4)o3)nnc2c2ccccc12	1%	-17%	-75*	u	-24%	0
C=CC(C1=CC(=O)C(OC)=CC1=O)c1ccc(OC)cc1 (stereo unspecified)	18%	2.9µM*	x	x	3.3µM*	x
COC(=O)CC1C(=O)NCCN1C(=S)NC(=O)CCc1ccccc1 (stereo unspecified)	5%	-6%	7	25	-9%	25
Cc1cc(F)ccc1S(=O)(=O)NCC(c1ccco1)S(=O)(=O)c1cccs1 (stereo unspecified)	0%	u	x	x	u	x
COCCn1c(C)cc(C(=O)CSc2nnc(C)s2)c1C	1%	-22%	-2	-3	-23%	5
O=[N+]([O-])c1ccc(N2CCN(c3ccc([N+](=O)[O-])cc3CO)CC2)c(CO)c1	x	2.9µM*	2	1	2.3µM*	-24
NC(=NC(=O)c1ccc(OCC(F)(F)F)nc1)c1ccccc1	x	u	x	7	-29%	-6
SMILES	TDP1 inh	TDP1 cell noCPT	CtBP-E1A blk	Six1-Eya2 blk	DT40 TDP1 CPT	IL-1B inflam inh
Cc1ccc(/C=N/NC(=S)NCCc2ccccc2)s1	12%	-25%	6	-13	-17%	0
Cc1onc(-c2ccccc2)c1C(=O)NC(=S)NNC(=O)c1cc(-c2ccc(F)cc2)n[nH]1	-12%	21µM*	-1	-11	u	3
CCC(C)(C)NC(=O)C(c1cccn1C)N(Cc1ccc(OC)cc1)C(=O)Cn1nnc2ccccc21 (stereo unspecified)	5%	u	-1	0	u	47
CCOC(=O)CN1C(=O)N[C@@H](c2ccccc2)[C@H](C(=O)OC)[C@H]1C	9%[21 µM]	x	x	x	x	x
CCn1cc(C(=O)O)c(=O)c2cc(F)c(N3CCN(S(=O)(=O)c4ccc5c(c4)OCCO5)CC3)cc21	2%	u	9	9	21µM*	35
CCN(CC)S(=O)(=O)c1cc(C(=O)Nc2ccncc2)ccc1Cl	4%	16µM*	5	-8	23µM*	-56*
CC1=NN(/C(=N\c2nnc(C)s2)Nc2ccc(C(C)(C)C)cc2)[C@H](c2ccc(C)cc2)S1	10%[56.1 µM]	u	-5	-17	18µM*	u
Cc1cc(N/N=C/c2ccc(O)cc2O)nc(-n2nc(C)cc2C)n1	0%	0.29µM*	-80*	-70*	0.23µM*	53
COc1ccc(-c2cc(C)no2)cc1S(=O)(=O)NCc1cccc(C)c1	0%	u	-1	0	8%	49
COc1ccccc1N(C)S(=O)(=O)c1ccc(C(=O)N(C)Cc2ccc(OC(F)F)cc2)cc1	x	23µM*	-10	6	26µM*	-25
CCOC(=O)C(=O)/C(C#N)=C/Nc1ccccc1	4%	-9%	-2	-2	4%	5
Cc1ccc(S(=O)(=O)C(CNC(=O)c2ccc(F)c(F)c2)c2ccco2)cc1 (stereo unspecified)	3%	u	x	x	16µM*	x
NC(=O)c1ccc(NC(=O)C2CCCO2)cc1 (stereo unspecified)	-2%	-2%	-2	-1	-1%	8
Cn1ccc2c(OCC(=O)NCc3ccccc3)cccc2c1=O	3%	u	x	x	u	x
O=C(COC(=O)c1ccc2c(c1)OCCO2)Nc1ccccc1C(F)(F)F	x	-4%	4	8	5%	-19
CC(C)(C)OC(=O)NCCC(=O)N/N=C/c1cccc2cccnc12	x	u	-79*	u	u	51
O=c1[nH]c(Cc2ccc(F)cc2)nc2scc(-c3ccc(F)cc3)c12	4%	26µM*	-6	-5	13µM*	0
COC(=O)c1ccc(Nc2nc(C)nc3c2nnn3Cc2ccccc2)cc1	3%	-6%	2	0	-2%	22
